Consider 40 compounds from PubChem BioAssay (NCATS).

Inconclusive results are not listed. Active and inactive are the calls of the source. The call rests on the fitted dose curve; in most records, active means well fitted inhibition curve with a large enough effect; inconclusive means small, poorly fitted or top-dose-only effect; inactive means no such curve, though single readings can be large or run the other way.
On the % scale 0 is the no-effect control and ±100 the full control effect; potency means the concentration at half of the fitted maximal effect.

Cytochrome P450 2C9 (Homo sapiens), sequence (P11712 whole entry, looked up): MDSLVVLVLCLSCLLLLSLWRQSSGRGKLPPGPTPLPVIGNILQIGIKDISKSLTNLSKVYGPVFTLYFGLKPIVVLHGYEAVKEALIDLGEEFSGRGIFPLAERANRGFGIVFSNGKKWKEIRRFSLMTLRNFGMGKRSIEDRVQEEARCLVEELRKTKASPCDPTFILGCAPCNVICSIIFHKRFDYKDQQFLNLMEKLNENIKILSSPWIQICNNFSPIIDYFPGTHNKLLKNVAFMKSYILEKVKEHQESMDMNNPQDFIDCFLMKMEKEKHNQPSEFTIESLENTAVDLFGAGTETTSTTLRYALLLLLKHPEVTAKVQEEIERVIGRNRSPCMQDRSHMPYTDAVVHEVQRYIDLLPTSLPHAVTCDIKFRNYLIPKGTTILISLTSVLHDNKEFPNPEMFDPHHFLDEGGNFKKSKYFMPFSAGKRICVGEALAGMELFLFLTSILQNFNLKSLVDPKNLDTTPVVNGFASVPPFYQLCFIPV

This assay concerns the target Cytochrome P450 2C9 (Homo sapiens) (UniProt P11712). Nature of the assay: qHTS Assay for Inhibitors and Substrates of Cytochrome P450 2C9 (AID 883). Further: nearly all actives have a fitted effect of over 60% in size. The conditions noted are these: recombinant CYP2C9, luciferin-H luminescence, 60 min; series mostly up to 57.1 µM; activity change, negative = inhibition: at the top concentration. How it is done: NIH Molecular Libraries Screening Centers Network [MLSCN] NIH Chemical Genomics Center [NCGC] MLSCN Grant: None NCGC Assay Overview: The P450 gene superfamily is involved in the metabolism and clearance of xenobiotics. This assay used human CYP2C9 to measure the hydroxylation of deoxyluciferin (Luciferin-H; P450 Glo-Buffer) to luciferin. The luciferin is then measured by luminescence after the addition of a luciferase detection reagent. Luciferin-H concentration in the assay was equal to its Michaelis constant KM for CYP2C9. Inhibitors and some substrates limit the production of luciferin, and decrease measured luminescence.
NCGC Assay Protocol Summary: Two uL of enzyme and substrate mix (final concentrations: 10nM CYP2C9, 100uM Luciferin-H, 25mM KPO4) were dispensed into a white, solid bottom 1536-well microtiter plate. 23nL of compound was transferred by a pin tool. The plate was incubated at 37C for 10 min. Two uL of an NADPH regeneration solution (Promega supplied reagent) was dispensed and the reaction was allowed to continue for 60 min at 37C. Then the reaction was stopped by reconstituted P450 Glo-Buffer. After another 20 min of incubation the plate was read on the ViewLux (Perkin Elmer) at 60 sec exposure and 2x2 binning. This protocol was carried out with Promega-Glo reagents and further information can be found at http://www.promega.com/tbs/tb325/tb325.pdf. Data were normalized to the to AC100 inhibition (57uM sulphaphenazole). Keywords: P450, CYP2C9, Luciferase, MLSMR, MLSCN, NIH Roadmap, qHTS, NCGC
In general terms: Quantitative high-throughput screening tests each substance at several concentrations.
For the compound `COc1ccc(CNc2ncncc2-c2cccnc2)c(OC)c1`, the activity change, negative = inhibition was 26.1% [at 2.29 µM] (inactive).
With `COCCNc1cc(-c2ccccc2CN(C)C)ncn1`, the activity change, negative = inhibition is 49.4% [at 2.29 µM] (inactive).
As to `O=C(c1csnn1)N1CCC2(CCCN(c3ccccc3)C2)CC1`, the Potency is 7.94 µM (active).
`CCNc1ncc2ncc(=O)n(C3CC3)c2n1`: the “activity change, negative = inhibition” value is 33.5% (inactive).
For `COCCNc1ccnc(-c2ccccc2C(F)(F)F)n1`, the activity change, negative = inhibition is 34.3% [at 2.29 µM] (inactive).
Same read-out and setting: for `CN(C)c1ncc2nc(-c3cc(F)cc(F)c3)c(=O)n(CCC#N)c2n1` the value was 37.4% (inactive).
On to `CN(C)c1ccnc(-c2cccc(NS(C)(=O)=O)c2)n1`, for which the activity change, negative = inhibition was 2.49% [at 2.29 µM] (inactive).
For `COc1ccccc1CCn1c(=O)c(-c2cc(F)cc(F)c2)nc2cncnc21`, the Potency was 1.58 µM (active).
In the case of `O=c1c(-c2ccc(F)cc2)nc2cnc(N3CCOCC3)nc2n1C[C@H]1CCCO1`, the “activity change, negative = inhibition” value was 35.3% (inactive).
On to `O=C(c1ccncc1)N1CCC2(CC1)CN(c1ccccc1)C2`, for which the Potency was 2.51 µM (active).
As for `CS(=O)(=O)Nc1cccc(-c2cncnc2NCc2cccs2)c1`, the Potency is 0.126 µM (active).
In the case of `CN1CCN(c2nc(-c3ccc(N(C)C)cc3)nc3ccccc23)CC1`, the activity change, negative = inhibition was 9.44% [at 2.29 µM] (inactive).
In the case of `O=c1cnc2cnc(Oc3cccc(Cl)c3)nc2n1Cc1ccc(F)cc1`, the Potency is 7.94 µM (active).
Consider `O=c1c(-c2ccc(Cl)cc2)nc2cnc(N3CCOCC3)nc2n1-c1ccccc1`, for which the “activity change, negative = inhibition” value was 31.9% (inactive).
For `Cn1cc(-c2nc3cnc(N4CCNCC4)nc3n(C)c2=O)c2ccccc21`, the Potency was 7.94 µM (active).
With `O=C(c1csnn1)N1CCC2(CC1)CN(c1ccncc1)C2`, the Potency was 2.51 µM (active).
For the compound `CN(C)c1ccc(-c2nc(N(C)Cc3ccco3)c3ccccc3n2)cc1`, the activity change, negative = inhibition is 33.8% [at 2.29 µM] (inactive).
As for `CN(C)Cc1ccccc1-c1cc(NC2CC2)ncn1`, the activity change, negative = inhibition was 5.15% [at 2.29 µM] (inactive).
With `O=c1c(CCc2ccccc2)nc2cncnc2n1Cc1ccc(F)cc1`, the Potency was 7.94 µM (active).
For `Cn1c(=O)c(-c2ccc(Cl)cc2)nc2cnc(N3CCOCC3)nc21`, the “activity change, negative = inhibition” value was 16.4% (inactive).
`COc1ccc2[nH]cc(CCNc3ncncc3-c3ccc(N(C)C)cc3)c2c1`: the Potency was 0.501 µM (active).
As to `Cc1noc(C)c1-c1cc(NC2CCNCC2)ncn1`, the activity change, negative = inhibition is 23.1% [at 2.29 µM] (inactive).
`COC(=O)N1CCC[C@@]2(CCN(c3ccncc3)C2)C1`: the “activity change, negative = inhibition” value was 51% (inactive).
For `Cn1cc(-c2nc3cnc(Oc4cccc(Cl)c4)nc3n(CCC#N)c2=O)c2ccccc21`, the “activity change, negative = inhibition” value is 23.4% (inactive).
As to `CN(C)c1ncc2ncc(=O)n(CCc3ccccc3)c2n1`, the Potency is 6.31 µM (active).
With `Cc1noc(C)c1C(=O)N1CCC2(CCCN(C(=O)NC(C)C)C2)CC1`, the “activity change, negative = inhibition” value is 37.3% (inactive).
On to `Cc1noc(C)c1C(=O)N1CCC2(CC1)CCN(c1cccc(-c3ccccc3)c1)CC2`, for which the “activity change, negative = inhibition” value is -16.7% (inactive).
Consider `COc1ccc(-c2nc3cnc(N4CCNCC4)nc3n(Cc3ccc(F)cc3)c2=O)cc1`, for which the “activity change, negative = inhibition” value was 17.2% (inactive).
On to `CC(=O)NCCNc1ncncc1-c1ccccc1C`, for which the activity change, negative = inhibition is 19.5% [at 2.29 µM] (inactive).
As for `O=c1c(-c2cccs2)nc2cncnc2n1Cc1ccccc1`, the Potency is 1.26 µM (active).
As for `Cc1noc(C)c1-c1cc(NCc2cccnc2)ncn1`, the activity change, negative = inhibition is 9.31% [at 2.29 µM] (inactive).
Consider `CN(C)c1ccc(-c2cc(Nc3ccc(F)cc3)ncn2)cc1`, for which the activity change, negative = inhibition is 8.7% [at 2.29 µM] (inactive).
As to `CN(CCOc1ccc(C[C@H](Nc2ccccc2C(=O)c2ccccc2)C(=O)O)cc1)c1ccccn1`, the Potency is 10 µM (active).
In the case of `COc1ccc(CNc2ncnc3ccc(-c4ccccc4CN(C)C)cc23)c(OC)c1`, the activity change, negative = inhibition is 2.97% [at 2.29 µM] (inactive).
`COc1ccc(-c2nc3cnc(N4CCNCC4)nc3n(CCc3ccccc3)c2=O)cc1`: the Potency was 3.98 µM (active).
For the compound `COc1ccc(CNc2ncnc3ccc(-c4ccccc4OC)cc23)c(OC)c1`, the Potency was 0.398 µM (active).
Turning to `CN1CCN(c2ncc3nc(-c4ccccc4)c(=O)n(CCc4ccccc4)c3n2)CC1`, the Potency was 3.16 µM (active).
For the compound `N#Cc1cccc(-c2nc3cnc(Oc4cccc(Cl)c4)nc3n(C3CC3)c2=O)c1`, the Potency is 3.16 µM (active).
Take `N=C1Sc2ccccc2C2=NCCCN12`: the Potency was 0.794 µM (active).
For the compound `CN(C)C(=O)c1ccc(-c2ccc3ncnc(N4CCC(C(=O)O)CC4)c3c2)cc1`, the activity change, negative = inhibition was 37.2% [at 2.29 µM] (inactive).
